Assay outcomes from PubChem BioAssay.
Hits are enriched below; roughly 5.4% of the tested compounds scored in any of these assays.
Calb FLC: C. albicans growth inhibition with fluconazole, primary screen, CaCi-2 strain, Alamar Blue fluorescence. growth inhibition, % (no concentration beside the values). 300,000 tested, 0.57% active. C. albicans CaCi-2 (fluconazole-resistant clinical isolate) + fluconazole, 48 h;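 active = growth inhibition above about 58% in most replicates, limit read from the data, passing the limit was not always enough; inconclusive = exactly half the replicates above a set limit; inactive = most replicates below a set limit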;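 also: all wells also contain fluconazole at 8 µg/ml as a sub-toxic cotreatment; 0% = median of DMSO wells and 100% = median of geldanamycin control wells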
PP1 inh: PP1-alpha phosphatase inhibitors, primary screen, counter-screen for PP5 inhibitor project, biochemical, fluorescence, OMFP substrate, single point; Serine/threonine-protein phosphatase PP1-alpha catalytic subunit (Homo sapiens), P62136; purified PP1alpha; inhibition, % at 6.7 µM; 320,000 tested, 0.9% active;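 active = inhibition above the mean inhibition of all tested compounds plus 3 SD, computed separately for each screening campaign, cut at about 15% in these data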
ALR inh: inhibitors of human ALR sulfhydryl oxidase, primary screen, biochemical, H2O2 detection, HRP-luminol luminescence, single point; FAD-linked sulfhydryl oxidase ALR (Homo sapiens), P55789; purified ALR, DTT oxidation; inhibition, % (no concentration beside the values); 290,000 tested, 3.8% active; AID 485317, 2010;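 active = mean replicate inhibition above about 79%, with every replicate also reaching it, limit read from the data; inconclusive = only one of the two criteria met; inactive = mean below limit and not every replicate reaching it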
PP5 primary: PP5 phosphatase inhibitors, primary screen, biochemical, fluorescence; Serine/threonine-protein phosphatase 5 (Homo sapiens), P53041; purified PP5c, OMFP substrate fluorescence; inhibition, % at 6.7 µM; 320,000 tested, 0.18% active;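 active = inhibition above the campaign's mean inhibition across all tested compounds plus 3 SD, cut at about 9.5% in these data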;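 also: 0% = DMSO only and 100% = 100 µM cantharidin control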
Target sequence (P53041 whole entry, looked up): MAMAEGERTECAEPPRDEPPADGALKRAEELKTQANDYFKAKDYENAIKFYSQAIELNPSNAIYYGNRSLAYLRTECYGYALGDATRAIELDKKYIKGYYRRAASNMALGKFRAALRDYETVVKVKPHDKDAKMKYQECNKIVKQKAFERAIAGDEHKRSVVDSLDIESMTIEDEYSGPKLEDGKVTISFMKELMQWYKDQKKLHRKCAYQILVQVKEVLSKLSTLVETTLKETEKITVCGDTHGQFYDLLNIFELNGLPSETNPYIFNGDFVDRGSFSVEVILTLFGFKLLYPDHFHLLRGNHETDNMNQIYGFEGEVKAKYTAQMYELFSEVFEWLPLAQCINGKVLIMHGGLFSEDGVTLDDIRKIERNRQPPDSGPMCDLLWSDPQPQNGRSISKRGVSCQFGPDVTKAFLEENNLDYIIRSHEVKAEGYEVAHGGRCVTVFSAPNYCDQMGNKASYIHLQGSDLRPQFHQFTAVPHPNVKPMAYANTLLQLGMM
CSC inhib: cancer stem cell viability inhibitors, primary screen, luminescence. cancer stem cell-like cells viability. inhibition, % at 7.5 µM. AID 2717, 2010. 300,000 tested, 1.1% active; in the data active = inhibition above about 75%; inconclusive = no clear call, values can overlap the other calls; tested in HMLE shEcad cells
Starred values were filed as active, the others as inactive; ? = inconclusive; . = not tested or not shown.

SMILES	Calb FLC	PP1 inh	ALR inh	PP5 primary	CSC inhib
CC(C)c1ccc(/C=C2\CC/C(=C\C=N\N(C)C)C2=O)cc1	9	-2	96*	0	.
Cc1cc(C(=O)C(=O)N(C)C)c(C)n1-c1ccc(Cl)c(Cl)c1	10	-3	-1	4	-8
Cc1ccccc1Nc1c(-c2ccc(N3CCOCC3)cc2)nc2ncccn12	0	-3	98*	1	-7
COc1ccc(CNC(=O)C2C3C=CC4(CN(Cc5cccnc5)C(=O)C24)O3)cc1 (stereo not drawn)	3	-2	0	-2	-8
CC(=O)Nc1ccc(NC(=O)C/C(C)=N/NC(N)=S)cc1	-8	3	48	2	-6
C/C(=C1/SC(=S)N(CCC(=O)O)C1=O)c1ccc(O)cc1	7	-6	98*	2	-2
Cc1cnc(C(=O)OC(C)C(=O)c2c(C)[nH]c3ccccc23)cn1 (stereo not drawn)	-8	-1	12	1	-6
COc1cc(/C(C)=N/NC(=O)CN2CCN(S(=O)(=O)c3ccc(C)cc3)CC2)ccc1O	6	-4	98*	-3	-5
CC(C)C[C@H]1CN=C(Nc2ccccc2)N1CCCC1CCCC1	-21	-3	0	0	25
O=C1Oc2ccccc2C(=O)/C1=C\N1CCN(c2ccccc2)CC1	-3	1	97*	-1	-8
Cc1cn(C2OC(COC(=O)c3ccccc3)C(O)C2O)c(=O)[nH]c1=O (stereo not drawn)	8	-1	.	3	29
CN1c2cccc3cccc(c23)N(C)C1c1cccs1	17	2	90*	2	9
CCCN1CCC(=O)N([C@H](CSc2ccc(OC)cc2)c2ccccc2)CC1	-8	2	98*	0	6
COc1c(OC)c2[nH]c(=O)cc3c4ccccc4n(c1=O)c23	0	-5	-4	2	-7
CC(C)(C)NC(=O)CN(c1cccc([N+](=O)[O-])c1)S(=O)(=O)c1ccccc1	0	-1	-3	1	6
O=c1c2ccccc2nc(-c2ccc(Cl)cc2Cl)n1O	84*	3	2	1	23
Cc1cc(C)nc(NS(=O)(=O)c2ccc(-n3cccc3)cc2)n1	-15	-1	-6	-3	-6
COc1cc(C=C(C(C)=O)C(C)=O)ccc1O	-3	2	98*	2	-11
Cc1ccc(C2C(C(=O)c3ccco3)=C(O)C(=O)N2c2nnc(C)s2)cc1 (stereo not drawn)	0	7	.	1	-19
Oc1ccc(/C(Cc2ccccn2)=N\Nc2ccccc2)c(O)c1	-34	-1	99*	1	61
CCn1c(SCC(=O)Nc2nc3ccc(C)cc3s2)nc2c(c1=O)SC(C)C2 (stereo not drawn)	16	16*	.	-3	16
C#CC[N+]1(CC#Cc2ccccc2)CCCCC1	1	-2	-1	1	-10
CC1CCN(CCOc2cc(Cl)ccc2Cl)CC1	-22	-2	4	0	6
O=C(c1ccc2c(c1)OCO2)N1CCC2(CC1)Oc1ccc(F)cc1C(=O)C21CC(c2cccnc2)=NO1 (stereo not drawn)	77*	4	-4	4	13
O=C1Nc2ccc(Br)cc2C12NNc1ccccc1O2 (stereo not drawn)	23	4	-7	4	83*
SMILES	Calb FLC	PP1 inh	ALR inh	PP5 primary	CSC inhib
O=C(Nc1ncc(S(=O)(=O)c2ccc([N+](=O)[O-])cc2)s1)c1cccc2ccccc12	20	-1	2	4	112*
COC(=O)c1cc(=O)n(-c2ccc(F)cc2)c(=Nc2ccc(F)cc2)s1	11	4	7	2	16
COc1cc(/C=C/c2nc3ccccc3s2)cc(OC)c1O	11	0	95*	1	-1
CCOc1ccc(-c2nc(CSCC(=O)N3CCN(c4cccc(OC)c4)CC3)c(C)o2)cc1	0	3	99*	2	16
CCN1CCN(c2ccc(S(=O)(=O)N3CCOCC3)cc2NC(=O)/C=C/c2cccc(OC)c2OC)CC1	-5	-4	.	1	.
COc1ccc(-c2csc(N3CCN(C(=O)c4ccco4)CC3)n2)cc1	5	1	64	0	2
Cc1cc(C)c2c(C)nn(C3CCCCC3)c2n1	-11	3	-1	4	-4
Cc1nc(NC(=O)c2ccc(Cl)cc2)sc1Cc1ccc2c(c1)OCO2	0	-2	-3	1	79*
CCn1nnnc1SCC(=O)c1cc(Cl)ccc1OC	38	-5	55	0	-12
